The source of these data is the supplement of paper PMC10338343.

± gives the standard deviation.

The subject of the first experiment is MILI (PIWIL2) piRISC loaded with L1MC piRNA (26 nt). Nature of the experiment: pre-steady-state target cleavage rate (min^-1); guide: L1MC piRNA 5'p-UAACUAAAUACUAUGCAAGCUGUAGG; MIWI and MILI are mouse PIWI proteins and EfPiwi is from a freshwater sponge; tags in brackets are library labels; higher = faster piRNA-guided slicing of the target. To be noted: auxiliary factor: 500 nM mouse GTSF1. Here is the method:
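Cleave-'n-Seq: a library of target RNAs (target site embedded in constant flanks, ACAGCATTCCGCGTTAGTGATATCCG... 5' flank; DNA-blocked outside the site) at 0.1 nM was incubated with 1 nM active mouse MILI or MIWI piRISC (synthetic 5'-monophosphorylated piRNA guide) with or without 500 nM mouse GTSF1 at 33 °C for 1 min to 16 h. Uncleaved targets were sequenced and normalised to non-target controls, and the pooled three trials were fitted to a burst-and-steady-state model to give the pre-steady-state cleavage rate (min^-1; k3 is constrained to at most 1e-4). Sequence is the target site only; target names encode pairing extent (gX:gY) and contiguous / 1-mismatch / 2-mismatch / bulge geometry. Fits with R² ≤ 0 are excluded.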
Regarding UCCUGCUACUGCUAGCAUAGUAUUUAGUUA, the “pre-steady-state target cleavage rate” value is 0.253 ± 0.017.

UCCUGGAACAGCUUGCAUAGUAUUUAGUGA: the “pre-steady-state target cleavage rate” value is 0.229 ± 0.027.

Turning to UCCUGGAUGUGCUUGCAUAGUAUAAAGUUA, the “pre-steady-state target cleavage rate” value turned out to be 0.0611 ± 0.011.

With UCCUGGUGCAGCUUGCAUAGUAUUUAGUUA, the “pre-steady-state target cleavage rate” value worked out at 0.287 ± 0.017.

Regarding UCCUGGAUGUGCUUGCCAUAGUAUUUAGUUA, the “pre-steady-state target cleavage rate” value stood at 0.014 ± 0.0071.

For UCCUGGUACAGCUUGCAGAGUAUUUAGUUA, the “pre-steady-state target cleavage rate” value came out at 0.121 ± 0.026.

On to UCCUGGAUGUGCUUGCAUAGAUUUUAGUUA, for which the “pre-steady-state target cleavage rate” value was determined as 0.00729 ± 0.0044.

UCCUGGAACAGCUUGCAUAGUAUUCAGUUA: the “pre-steady-state target cleavage rate” value stood at 0.228 ± 0.042.

As to UCCUCCUAGUCCUUGCAUAGUAUUUAGUAA, the “pre-steady-state target cleavage rate” value was 0.102 ± 0.018.

Consider UCCUGGAUGUCGUUGCAUAGUAAUUUAGUUA, for which the “pre-steady-state target cleavage rate” value amounted to 0.0127 ± 0.0059.

As for UCCUGGAUGUGCUGUGCAUAGUAUUUAGUUA, the “pre-steady-state target cleavage rate” value stood at 0.131 ± 0.015.

UCCUCCUACAGCUAGCAUAGUAUUUUCAAA: the “pre-steady-state target cleavage rate” value was determined as 0.137 ± 0.027.

As for UCCUGGAUCAGCAUUGCAUAGUAUUUAGUUA, the “pre-steady-state target cleavage rate” value worked out at 0.278 ± 0.024.

On to UCCUGGAUGUCGUUGCCAUAGUAUUUAGUUA, for which the “pre-steady-state target cleavage rate” value is 0.00586 ± 0.0034.

For UCCUGCUACAGCUAGCAUAGUAUUUACAAA, the “pre-steady-state target cleavage rate” value came out at 0.0708 ± 0.018.

On to UCCUGGAUGUGCUUGCAUAGUAUAAUGUUA, for which the “pre-steady-state target cleavage rate” value worked out at 0.081 ± 0.022.

As to UCCUGGAUGUCGUUGCAUAGUAUUUCAGUUA, the “pre-steady-state target cleavage rate” value was 0.0621 ± 0.017.

Regarding UCCUGGAUCUGCUUGCAUAGUAUUAAGUUA, the “pre-steady-state target cleavage rate” value came to 0.204 ± 0.019.

As to UCCUGGAAGAGCUUGCAUAGUAAUUAGUUA, the “pre-steady-state target cleavage rate” value worked out at 0.177 ± 0.015.

In the case of UCCUGGUACAGCAACCAUAGUAUUUAGUAA, the “pre-steady-state target cleavage rate” value amounted to 0.313 ± 0.064.

Consider UCCUGGAUGAGCUUGCAUAGUAUUUGGUUA, for which the “pre-steady-state target cleavage rate” value stood at 0.203 ± 0.025.

For UCCUGCUACAGCUUCCAAAGUAUUUAGUUA, the “pre-steady-state target cleavage rate” value came out at 0.112 ± 0.015.

Staying with this experiment, now noted: auxiliary factor: none (no GTSF1).
Regarding UCCUGCUACUGCUAGCAUAGUAUUUAGUUA, the “pre-steady-state target cleavage rate” value was determined as 0.0054 ± 0.0023.

As to UCCUGGAACAGCUUGCAUAGUAUUUAGUGA, the “pre-steady-state target cleavage rate” value was 0.00433 ± 0.0025.

On to UCCUGGAUGUGCUUGCAUAGUAUAAAGUUA, for which the “pre-steady-state target cleavage rate” value was found to be 0.00318 ± 0.0025.

In the case of UCCUGGUGCAGCUUGCAUAGUAUUUAGUUA, the “pre-steady-state target cleavage rate” value came to 0.0103 ± 0.0029.

Consider UCCUGGUACAGCUUGCAGAGUAUUUAGUUA, for which the “pre-steady-state target cleavage rate” value is 0.00836 ± 0.0028.

For the sequence UCCUGGAUGUGCUUGCAUAGAUUUUAGUUA, the “pre-steady-state target cleavage rate” value worked out at 0.00375 ± 0.0024.

As for UCCUGGAACAGCUUGCAUAGUAUUCAGUUA, the “pre-steady-state target cleavage rate” value amounted to 0.00292 ± 0.0026.

Take UCCUCCUAGUCCUUGCAUAGUAUUUAGUAA: the “pre-steady-state target cleavage rate” value was 0.0027 ± 0.0023.

With UCCUGGAUGUCGUUGCAUAGUAAUUUAGUUA, the “pre-steady-state target cleavage rate” value worked out at 0.00447 ± 0.0029.

Consider UCCUGGAUGUGCUGUGCAUAGUAUUUAGUUA, for which the “pre-steady-state target cleavage rate” value stood at 0.00886 ± 0.004.

Consider UCCUGGAUCAGCAUUGCAUAGUAUUUAGUUA, for which the “pre-steady-state target cleavage rate” value is 0.0103 ± 0.0029.

Consider UCCUGGAUGUCGUUGCAUAGUAUUUCAGUUA, for which the “pre-steady-state target cleavage rate” value stood at 0.00397 ± 0.0033.

As for UCCUGGAUCUGCUUGCAUAGUAUUAAGUUA, the “pre-steady-state target cleavage rate” value is 0.00478 ± 0.0026.

As to UCCUGGAAGAGCUUGCAUAGUAAUUAGUUA, the “pre-steady-state target cleavage rate” value was 0.00468 ± 0.0028.

UCCUGGUACAGCAACCAUAGUAUUUAGUAA: the “pre-steady-state target cleavage rate” value was 0.00382 ± 0.0021.

With UCCUGGAUGUCGAAGCAUAUAUUUAGUUA, the “pre-steady-state target cleavage rate” value was under 0.0001.

Turning to UCCUGGAUGAGCUUGCAUAGUAUUUGGUUA, the “pre-steady-state target cleavage rate” value amounted to 0.00663 ± 0.0031.

Take UCCUGCUACAGCUUCCAAAGUAUUUAGUUA: the “pre-steady-state target cleavage rate” value was 0.00347 ± 0.0025.
